# Reference: PubChem BioAssay (NCATS)
# A number with no mark means an inactive call. Results filed as inconclusive are left out. Active and inactive are the calls of the source. Unless noted, calls follow the shape of the dose curve; as a rule, active = well fitted curve in the direction sought with a large enough effect; inconclusive = small, poorly fitted or top-dose-only effect, or another doubt; inactive = no such curve, though single readings can be large; an effect the other way counts as inactive or inconclusive.
# What was measured:
# [1] = biological target: Lysosomal acid glucosylceramidase (Homo sapiens) (UniProt P04062); experiment: Glucocerebrosidase-p2 (AID 348; in the data active = potency below about 10 µM; also: potency is read from the fitted curve at half-maximal effect); settings: purified GBA, blue fluorogenic substrate, 40 min
# Sequence of Lysosomal acid glucosylceramidase (Homo sapiens) (P04062 whole entry, looked up): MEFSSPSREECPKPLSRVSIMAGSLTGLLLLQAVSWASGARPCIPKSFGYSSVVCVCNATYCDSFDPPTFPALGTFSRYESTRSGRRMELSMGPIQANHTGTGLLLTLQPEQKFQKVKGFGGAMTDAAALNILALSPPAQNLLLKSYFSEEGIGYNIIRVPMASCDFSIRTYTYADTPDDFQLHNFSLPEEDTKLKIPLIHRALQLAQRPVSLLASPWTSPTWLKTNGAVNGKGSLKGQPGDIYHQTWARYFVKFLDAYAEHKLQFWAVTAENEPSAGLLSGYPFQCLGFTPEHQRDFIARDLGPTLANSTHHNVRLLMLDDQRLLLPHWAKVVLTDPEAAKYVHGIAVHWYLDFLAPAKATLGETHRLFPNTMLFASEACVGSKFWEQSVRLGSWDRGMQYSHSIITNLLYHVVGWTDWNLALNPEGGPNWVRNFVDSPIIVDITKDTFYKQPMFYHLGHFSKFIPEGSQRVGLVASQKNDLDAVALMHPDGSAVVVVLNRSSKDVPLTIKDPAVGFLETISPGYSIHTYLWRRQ
# How it was run: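 Compounds titrated from 0.6 nM upwards against 0.2 nM enzyme in pH 5.9 citric acid/KH2PO4, taurocholate, tween-20; blue fluorogenic substrate 80 uM, 40 min room temperature, stopped and read Ex 365/Em 440 for AC50.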
# [2] = AP1 Signaling Pathway (AID 357; active = well fitted curve in either direction with a large enough effect, not every such curve was filed as active;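 also: ME-180 reporter cells stimulated with EGF at its EC50 level; % is scaled to controls: 0 for no effect and ±100 for the full control effect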); settings: ME-180 AP-1-bla reporter, EGF-induced, beta-lactamase ratio, 5 h; at 7.69 µM (top of the series) unless noted
# How it was run: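 AP-1-bla ME-180 cells, Opti-MEM + 0.5% dialyzed FBS, plated overnight 37 °C. Cpd titration + EC50 EGF, 5 h 37 °C. CCF4 2.5 h RT; ex 405, em 460/530 ratio → %activity, AC50.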
# [3] = biological target: Cytochrome P450 1A2 (Homo sapiens) (UniProt P05177); experiment: p450-cyp1a2 (AID 410; calls by dose curve; also: potency is read from the fitted curve at half-maximal effect;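 as to activity change, negative = inhibition: -100% = full effect of reference inhibitor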); settings: recombinant CYP1A2, luciferin-ME demethylation, luminescence; series mostly up to 57 µM
# Sequence of Cytochrome P450 1A2 (Homo sapiens) (P05177 whole entry, looked up): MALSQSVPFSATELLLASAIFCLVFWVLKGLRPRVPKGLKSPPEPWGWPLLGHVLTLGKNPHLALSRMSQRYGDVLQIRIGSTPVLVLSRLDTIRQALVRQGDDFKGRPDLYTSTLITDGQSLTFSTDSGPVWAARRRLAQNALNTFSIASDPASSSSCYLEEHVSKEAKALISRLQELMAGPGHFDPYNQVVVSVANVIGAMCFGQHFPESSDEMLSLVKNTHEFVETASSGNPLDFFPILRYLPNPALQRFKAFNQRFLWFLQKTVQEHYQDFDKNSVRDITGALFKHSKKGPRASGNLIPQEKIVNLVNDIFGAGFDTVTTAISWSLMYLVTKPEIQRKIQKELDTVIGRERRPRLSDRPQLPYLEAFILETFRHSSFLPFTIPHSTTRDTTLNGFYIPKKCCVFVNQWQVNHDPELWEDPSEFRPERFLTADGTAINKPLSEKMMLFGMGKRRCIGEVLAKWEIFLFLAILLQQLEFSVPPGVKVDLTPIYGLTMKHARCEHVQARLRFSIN
# How it was run: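 20nM CYP1A2 with 100uM Luciferin-ME (at Km) in 100mM KPO4; compound preincubated 10 min, NADPH regeneration added, 60 min at room temperature. Luciferin quantified by luminescence after detection reagent; normalized to 57 uM furafylline.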
# [4] = NFAT Signaling Pathway (AID 444; active = well fitted curve in either direction with a large enough effect, not every such curve was filed as active;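 also: carbachol stimulus at about its EC50 of 1 µM final; % is scaled to controls: 0 for no effect and ±100 for the full control effect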); settings: Jurkat NFAT-bla M1, carbachol, beta-lactamase ratio, 5 h; at 7.69 µM (top of the series) unless noted
# How it was run: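 Read-out: CCF4 FRET ratio (460 nm/530 nm) after 1 h RT dye loading, used for %activity and AC50 from titration series. Cells: Jurkat NFAT-β-lactamase/M1 line, treated with compound plus 1 uM carbachol for 5 h, 37 °C.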
# [5] = biological target: Glucocorticoid receptor (Homo sapiens) (UniProt P04150); experiment: GR-GFP Redistribution (AID 450;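 active = compounds whose dose series gives a full or clear partial fitted curve of increased nuclear translocation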; also: potency is read from the fitted curve at half-maximal effect); settings: U2OS GR-GFP nuclear translocation, laser cytometry, 2 h
# Sequence of Glucocorticoid receptor (Homo sapiens) (P04150 whole entry, looked up, the tested form may be a part): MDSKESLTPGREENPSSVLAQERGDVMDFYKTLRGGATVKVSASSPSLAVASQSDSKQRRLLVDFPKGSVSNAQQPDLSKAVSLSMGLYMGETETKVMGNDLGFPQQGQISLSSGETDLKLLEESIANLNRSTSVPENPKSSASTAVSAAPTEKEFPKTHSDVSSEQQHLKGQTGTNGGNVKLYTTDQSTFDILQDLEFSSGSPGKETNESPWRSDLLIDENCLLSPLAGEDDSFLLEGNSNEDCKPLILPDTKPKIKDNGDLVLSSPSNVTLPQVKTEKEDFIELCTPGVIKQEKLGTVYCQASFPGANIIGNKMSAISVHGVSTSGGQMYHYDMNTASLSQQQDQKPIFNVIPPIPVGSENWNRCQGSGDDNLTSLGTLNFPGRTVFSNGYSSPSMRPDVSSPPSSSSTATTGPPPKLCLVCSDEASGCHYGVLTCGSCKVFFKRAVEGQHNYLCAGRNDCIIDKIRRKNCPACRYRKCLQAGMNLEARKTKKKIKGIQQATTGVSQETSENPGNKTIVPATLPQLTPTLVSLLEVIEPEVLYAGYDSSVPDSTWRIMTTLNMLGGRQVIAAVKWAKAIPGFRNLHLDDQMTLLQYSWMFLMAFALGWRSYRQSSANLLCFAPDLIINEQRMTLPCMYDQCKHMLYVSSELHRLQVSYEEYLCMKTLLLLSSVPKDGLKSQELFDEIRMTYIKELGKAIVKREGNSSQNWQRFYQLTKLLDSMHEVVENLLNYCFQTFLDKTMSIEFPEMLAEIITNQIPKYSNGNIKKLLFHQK
# [6] = biological target: Glucocorticoid receptor (Homo sapiens) (UniProt P04150); experiment: GR-EFC Redistribution (AID 451; calls by dose curve; also: potency is read from the fitted curve at half-maximal effect); settings: CHO-K1 GR-EFC translocation, beta-gal luminescence, 2 h
# How it was run: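 Translocation of GR-ED fusion to nuclear EA restores b-gal, read by luminescence after 1 h room-temperature detection. Engineered CHO-K1 biosensor cells, 1,000/well, exposed 2 h at 37 C to titrations up to 46 uM final.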
# [7] = biological target: 3',5'-cyclic-AMP phosphodiesterase 4B (Homo sapiens) (UniProt Q07343); experiment: qHTS Assay for Inhibitors of PDE-IV (AID 607; active = well fitted activation curve with a large enough effect in the main read-out, with a control signal flat, not every such curve was filed as active; also: % of control where 0% means no effect); settings: HEK293 ACTOne CNG channel cells, membrane potential fluorescence; series mostly up to 22.9 µM
# Sequence of 3',5'-cyclic-AMP phosphodiesterase 4B (Homo sapiens) (Q07343 whole entry, looked up): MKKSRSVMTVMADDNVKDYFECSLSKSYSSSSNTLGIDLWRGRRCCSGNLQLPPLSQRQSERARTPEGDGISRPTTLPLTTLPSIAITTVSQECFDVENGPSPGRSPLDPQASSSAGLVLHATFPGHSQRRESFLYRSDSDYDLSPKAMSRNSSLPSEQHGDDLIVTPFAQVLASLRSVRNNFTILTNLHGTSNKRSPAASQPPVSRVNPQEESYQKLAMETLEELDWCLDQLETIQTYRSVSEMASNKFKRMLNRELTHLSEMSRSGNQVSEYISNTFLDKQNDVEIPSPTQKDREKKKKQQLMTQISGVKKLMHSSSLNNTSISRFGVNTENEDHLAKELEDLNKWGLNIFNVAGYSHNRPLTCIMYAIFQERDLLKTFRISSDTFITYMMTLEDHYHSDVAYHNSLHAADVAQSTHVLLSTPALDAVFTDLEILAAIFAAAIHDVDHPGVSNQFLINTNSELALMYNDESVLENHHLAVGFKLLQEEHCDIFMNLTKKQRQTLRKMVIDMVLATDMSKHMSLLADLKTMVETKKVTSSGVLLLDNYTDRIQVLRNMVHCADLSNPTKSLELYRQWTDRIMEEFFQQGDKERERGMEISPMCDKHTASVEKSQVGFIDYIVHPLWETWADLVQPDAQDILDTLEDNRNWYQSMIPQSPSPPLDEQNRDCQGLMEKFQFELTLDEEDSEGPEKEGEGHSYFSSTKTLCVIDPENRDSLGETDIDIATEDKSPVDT
# How it was run: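 The readout is membrane depolarisation from a cAMP-sensing CNG channel, detected with a potential dye at ex 535/em 590. Cells were HEK293-derived (endogenous PDE-IV) at 1000 cells/well, titrated up to 22.9 uM final.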
# [8] = qHTS Assay for Identification of Small Molecule Agonists for Hypoxia Response Element Signaling Pathway (AID 914; active = well fitted activation curve with a large enough effect in the signal ratio, with a control signal flat, not every such curve was filed as active; the % refers to the signal ratio; also: potency is read from the fitted curve at half-maximal effect); settings: ME-180 HRE-bla reporter, beta-lactamase ratio, CoCl2, 17 h; activation: active compounds read high
# How it was run: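 Cells were plated overnight, pin-dosed with compound in a titration series, co-stimulated with EC50 CoCl2 and incubated 17 hours at 37 degrees Celsius. CCF4 substrate was then loaded, and AC50 values came from the 460nm/530nm ratio.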
# [9] = biological target: Dual specificity protein kinase CLK4 (Homo sapiens) (UniProt Q9HAZ1); experiment: qHTS Assay for Inhibitors of CDC-like Kinase 4 (Kinase-Glo Assay) (AID 1770); settings: recombinant Clk4, Kinase-Glo ATP depletion luminescence; series mostly up to 66.7 µM; also: nearly all actives have a fitted effect of over 65% in size; also: potency is read from the fitted curve at half-maximal effect
# Sequence of Dual specificity protein kinase CLK4 (Homo sapiens) (Q9HAZ1 whole entry, looked up): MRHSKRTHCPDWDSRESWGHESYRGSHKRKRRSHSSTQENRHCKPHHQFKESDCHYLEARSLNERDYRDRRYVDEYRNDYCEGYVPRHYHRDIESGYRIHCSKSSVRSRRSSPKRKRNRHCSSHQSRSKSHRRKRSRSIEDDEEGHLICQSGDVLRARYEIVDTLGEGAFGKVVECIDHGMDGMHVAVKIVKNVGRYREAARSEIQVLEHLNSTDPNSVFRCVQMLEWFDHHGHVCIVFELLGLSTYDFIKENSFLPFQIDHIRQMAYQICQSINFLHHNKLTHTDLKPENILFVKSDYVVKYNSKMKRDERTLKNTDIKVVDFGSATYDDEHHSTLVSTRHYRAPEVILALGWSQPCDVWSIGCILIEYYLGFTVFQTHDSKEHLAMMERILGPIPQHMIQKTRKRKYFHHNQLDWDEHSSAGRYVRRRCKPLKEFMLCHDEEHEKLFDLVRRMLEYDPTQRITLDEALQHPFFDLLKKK
# How it was run: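 Substrate mix (RS peptide 100 uM, ATP 1 uM) dispensed, compound pinned in, then Clk4 added to 25 nM final. Incubated 4.5 h at RT; Kinase-Glo reagent added, luminescence read after 5 min.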
# [10] = biological target: Dual specificity protein kinase CLK4 (Homo sapiens) (UniProt Q9HAZ1); experiment: qHTS Assay for Inhibitors of CDC-like Kinase 4 (ADP-Glo Assay) (AID 1771); settings: recombinant CLK4, ADP-Glo luminescence; series mostly up to 80 µM; also: nearly all actives have a fitted effect of over 70% in size; also: potency is read from the fitted curve at half-maximal effect
# How it was run: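 25 nM Clk4 with 100 uM RS repeat peptide and 1 uM ATP (final) in buffer with 2 mM MgCl2, 0.5 mM EGTA, 2.5 mM DTT, 0.01% Triton X-100; 1 h at room temperature; ADP-Glo luminescence for ADP formed.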
# [11] = biological target: Dual specificity protein kinase CLK4 (Homo sapiens) (UniProt Q9HAZ1); experiment: qHTS Assay for Inhibitors of CDC-like Kinase 4 (ADP-FP Assay) (AID 1795); settings: Transcreener ADP fluorescence polarization; series mostly up to 50 µM; also: nearly all actives have a fitted effect of over 60% in size; also: potency is read from the fitted curve at half-maximal effect
# How it was run: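 Clk4 6.25 nM; RS peptide 100 uM; ATP 1 uM; 25 mM Tris pH 7.5, 10 mM MgCl2; 1 h reaction. ADP detected via antibody/orange tracer FP displacement; TG003 positive control.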
# [12] = biological target: Ubiquitin carboxyl-terminal hydrolase 1 (Homo sapiens) (UniProt O94782); experiment: Inhibitors of USP1/UAF1: Pilot qHTS (AID 504865); settings: purified USP1/UAF1, Ub-rhodamine cleavage fluorescence; series mostly up to 54.9 µM; also: nearly all actives have a fitted effect of over 35% in size; also: potency is read from the fitted curve at half-maximal effect
# Sequence of Ubiquitin carboxyl-terminal hydrolase 1 (Homo sapiens) (O94782 whole entry, looked up): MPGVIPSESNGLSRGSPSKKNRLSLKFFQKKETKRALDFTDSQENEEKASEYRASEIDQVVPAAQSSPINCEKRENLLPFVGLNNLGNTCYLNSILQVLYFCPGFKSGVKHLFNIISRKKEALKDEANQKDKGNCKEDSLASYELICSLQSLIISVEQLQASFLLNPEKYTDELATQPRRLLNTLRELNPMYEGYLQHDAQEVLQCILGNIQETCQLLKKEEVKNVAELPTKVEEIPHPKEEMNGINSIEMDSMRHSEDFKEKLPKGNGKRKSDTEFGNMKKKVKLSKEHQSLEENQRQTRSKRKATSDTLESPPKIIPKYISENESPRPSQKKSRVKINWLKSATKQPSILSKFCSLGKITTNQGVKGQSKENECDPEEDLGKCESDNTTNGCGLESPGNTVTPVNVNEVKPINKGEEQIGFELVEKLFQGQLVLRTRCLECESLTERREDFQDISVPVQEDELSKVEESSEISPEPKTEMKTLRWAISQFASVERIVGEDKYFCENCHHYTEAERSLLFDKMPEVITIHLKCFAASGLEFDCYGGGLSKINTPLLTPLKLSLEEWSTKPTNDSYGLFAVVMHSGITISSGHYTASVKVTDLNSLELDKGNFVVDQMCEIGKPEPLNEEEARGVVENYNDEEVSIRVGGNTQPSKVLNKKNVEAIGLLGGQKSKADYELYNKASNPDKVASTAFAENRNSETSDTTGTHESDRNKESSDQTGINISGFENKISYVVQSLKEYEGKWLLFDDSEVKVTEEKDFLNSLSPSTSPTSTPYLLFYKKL
# How it was run: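 In 50mM HEPES pH 7.8 containing 0.5mM EDTA, 1mM TCEP, 0.1 mg/ml BSA and 0.01% Tween-20, 1nM USP1/UAF1 is exposed to compound for 15 min, then Ub-Rho (150nM final) is added and fluorescence is read over time.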
# [13] = Primary qHTS for small molecule stabilizers of the endoplasmic reticulum resident proteome: Secreted ER Calcium Modulated Protein (SERCaMP) assay (AID 1508630); settings: SH-SY5Y GLuc-SERCaMP (Gaussia luciferase released on ER calcium loss) secretion, thapsigargin, luminescence; series mostly up to 38.4 µM; also: % is scaled to controls: 0 for no effect and ±100 for the full control effect
# How it was run: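 GLuc-SERCaMP-expressing SH-SY5Y cells, pretreated 16 h with compound, are challenged with thapsigargin to empty ER calcium stores; after 4 h, coelenterazine is added directly to the medium and luminescence is imaged.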
# [14] = biological target: Cytochrome P450 3A4 (Homo sapiens) (UniProt P08684); experiment: qHTS Assay for Activators of Cytochrome P450 3A4 (AID 885); settings: recombinant CYP3A4, Luciferin-PPXE luminescence, 60 min; series mostly up to 57.1 µM; also: nearly all actives have a fitted effect of over 65% in size
# Sequence of Cytochrome P450 3A4 (Homo sapiens) (P08684 whole entry, looked up): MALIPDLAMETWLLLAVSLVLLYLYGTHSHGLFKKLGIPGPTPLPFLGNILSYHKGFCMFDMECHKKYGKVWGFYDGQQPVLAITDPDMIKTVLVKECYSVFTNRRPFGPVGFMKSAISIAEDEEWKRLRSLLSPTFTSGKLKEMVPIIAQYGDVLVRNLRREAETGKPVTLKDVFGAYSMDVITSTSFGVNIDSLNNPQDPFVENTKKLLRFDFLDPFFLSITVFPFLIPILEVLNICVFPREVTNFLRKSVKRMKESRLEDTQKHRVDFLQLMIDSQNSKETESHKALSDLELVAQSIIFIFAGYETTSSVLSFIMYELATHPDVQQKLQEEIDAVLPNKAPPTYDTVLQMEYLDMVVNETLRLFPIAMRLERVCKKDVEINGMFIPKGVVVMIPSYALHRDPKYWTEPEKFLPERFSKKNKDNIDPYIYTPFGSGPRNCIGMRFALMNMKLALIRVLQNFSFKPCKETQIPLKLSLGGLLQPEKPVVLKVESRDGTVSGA
# How it was run: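 Steps: enzyme/substrate mix dispensed; compound added, 10 min RT; NADPH regeneration solution added, 60 min RT; luciferin detection buffer stops reaction; 20 min later luminescence measured.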
# [15] = Stat Signaling Pathway (AID 446; active = well fitted curve in either direction with a large enough effect, not every such curve was filed as active;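 also: ME-180 cervical cancer cells given 40 pM IL-6 alongside compound; SIE-controlled beta-lactamase reporter measured as 460/530 nm FRET emission ratio; % is scaled to controls: 0 for no effect and ±100 for the full control effect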); settings: ME-180 SIE beta-lactamase reporter, IL-6 stimulated, 5 h; at 7.69 µM (top of the series) unless noted
# How it was run: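 Screening format detects activators and inhibitors alike: ME-180 SIE-bla cells stimulated at 40 pM IL-6 for 5 hrs with compound, then dual-emission beta-lactamase read at 405 nm excitation.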
# [16] = biological target: Mitogen-activated protein kinase 10 (Mus musculus) (UniProt Q61831); experiment: JNK3 AlphaScreen Assay (AID 530; active = well fitted curve in either direction with a large enough effect, not every such curve was filed as active); settings: JNK3 lysate, c-Jun phosphorylation; series mostly up to 57.1 µM
# How it was run: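 Compound titrations were preincubated 15 minutes at room temperature with substrate, antibody and pre-activated JNK3-containing HepG2 lysate. Reactions were started with 10 uM ATP and stopped with EDTA-containing bead buffer for AlphaScreen detection.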
# [17] = biological target: Cytochrome P450 2C9 (Homo sapiens) (UniProt P11712); experiment: qHTS Assay for Inhibitors and Substrates of Cytochrome P450 2C9 (AID 883); settings: recombinant CYP2C9, luciferin-H luminescence, 60 min; series mostly up to 57.1 µM; also: % is scaled to controls: 0 for no effect and ±100 for the full control effect; nearly all actives have a fitted effect of over 60% in size
# Sequence of Cytochrome P450 2C9 (Homo sapiens) (P11712 whole entry, looked up): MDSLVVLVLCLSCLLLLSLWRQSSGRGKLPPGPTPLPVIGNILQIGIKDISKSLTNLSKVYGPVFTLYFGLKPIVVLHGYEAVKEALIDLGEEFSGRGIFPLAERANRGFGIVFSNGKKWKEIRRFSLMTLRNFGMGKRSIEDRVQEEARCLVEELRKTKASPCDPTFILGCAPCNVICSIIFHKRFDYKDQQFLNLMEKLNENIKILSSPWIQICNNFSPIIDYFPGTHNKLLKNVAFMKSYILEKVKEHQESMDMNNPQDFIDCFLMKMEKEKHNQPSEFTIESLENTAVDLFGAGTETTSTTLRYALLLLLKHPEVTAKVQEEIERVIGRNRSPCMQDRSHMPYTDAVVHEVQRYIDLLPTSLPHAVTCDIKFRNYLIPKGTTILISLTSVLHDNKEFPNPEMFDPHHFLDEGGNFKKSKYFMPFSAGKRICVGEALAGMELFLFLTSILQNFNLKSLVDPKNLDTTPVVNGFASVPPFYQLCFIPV
# How it was run: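 Inhibition of CYP2C9 is scored as loss of luminescence, with 57uM sulphaphenazole defining 100% inhibition. Substrate Luciferin-H is used at 100uM, equal to its KM; enzyme at 10nM in 25mM KPO4, 60 min at 37C with NADPH regeneration.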
# [18] = biological target: Cytochrome P450 3A4 (Homo sapiens) (UniProt P08684); experiment: qHTS Assay for Inhibitors and Substrates of Cytochrome P450 3A4 (AID 884); settings: recombinant CYP3A4, Luciferin-PPXE luminescence; series mostly up to 57.1 µM; also: nearly all actives have a fitted effect of over 50% in size; also: potency is read from the fitted curve at half-maximal effect
# How it was run: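 20 nM human CYP3A4 with 25 uM Luciferin-PPXE (at KM) in 200 mM KPO4, preincubated 10 min with compound; NADPH regeneration started a 60 min RT reaction. Luciferin detected by luminescence, normalized to 57 uM ketoconazole as full inhibition.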
# [19] = biological target: Cytochrome P450 2C19 (Homo sapiens) (UniProt P33261); experiment: qHTS Assay for Inhibitors and Substrates of Cytochrome P450 2C19 (AID 899); settings: recombinant CYP2C19, luciferin-H EGE luminescence; series mostly up to 57.1 µM; also: potency is read from the fitted curve at half-maximal effect; nearly all actives have a fitted effect of over 60% in size
# How it was run: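 5nM enzyme + 10uM Luciferin-H EGE (=KM), 50mM KPO4; cpd pin-transferred, 10 min 37C; NADPH regen, 60 min 37C; stopped w/ luciferin detection reagent, 20 min; luminescence. Normalized to 57uM ketoconazole (AC100).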
# [20] = biological target: Cytochrome P450 2D6 (Homo sapiens) (UniProt P10635); experiment: qHTS Assay for Inhibitors and Substrates of Cytochrome P450 2D6 (AID 891); settings: recombinant CYP2D6, luciferin-ME EGE luminescence; series mostly up to 57.1 µM; also: potency is read from the fitted curve at half-maximal effect; nearly all actives have a fitted effect of over 60% in size
# How it was run: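 Human CYP2D6 (5 nM) with 30 uM Luciferin-ME EGE (at Km) in 100 mM KPO4, compound preincubated 10 min, then NADPH regeneration system for 60 min at room temperature. Luciferin read by luminescence; normalized to 1.43 uM quinidine.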
SMILES,Potency [1],"activity change, negative = inhibition [2]",Potency [3],"activity change, negative = inhibition [4]",Potency [5] [µM],Potency [6] [µM],Potency [7],Potency [8],Potency [9],Potency [10],Potency [11],Potency [12],outcome [13],Potency [14],"activity, negative = inhibition [15] [%]",Potency [16],"activity change, negative = inhibition [17]",Potency [18],Potency [19],Potency [20]
O=c1c(-c2ccc(F)cc2)nc2cnc(N3CCOCC3)nc2n1CCc1ccccc1,> 11.4 µM,79.3% [activator] (active),25.1 µM (active),103% [activator] (active),> 9.22,> 46,inactive,0.501 µM (active),inactive,inactive,inactive,inactive,inactive,–,–,–,–,–,–,–
CCNc1ncc2nc(-c3cccs3)c(=O)n(Cc3ccc(F)cc3)c2n1,> 11.4 µM,24.9%,10 µM (active),-12.4%,> 9.22,> 46,inactive,–,inactive,inactive,inactive,20 µM (active),inactive,inactive,–,–,–,–,–,–
COc1ccccc1CNc1cc(-c2ccccc2C(F)(F)F)ncn1,> 11.4 µM,-11.1%,15.8 µM (active),-8.05%,–,–,inactive,–,inactive,inactive,inactive,inactive,inactive,–,9.59,inactive,8.84% [at 2.29 µM],inactive,1 µM (active),–
Cn1cc(-c2nc3cnc(N4CCNCC4)nc3n(-c3ccccc3)c2=O)c2ccccc21,> 11.4 µM,22.4%,15.8 µM (active),24.6%,> 9.22,> 46,inactive,3.98 µM (active),inactive,inactive,inactive,inactive,inactive,inactive,–,–,–,–,–,–
CNc1nc(-c2c(C)noc2C)nc2ccccc12,> 11.4 µM,5.72%,0.0501 µM (active),8.72%,> 46,> 46,inactive,–,17.8 µM (active),20 µM (active),inactive,–,inactive,inactive,-5.04,inactive,37.6% [at 2.29 µM],–,–,–
CN(C)C(=O)c1ccc(-c2nccc(N(C)Cc3ccco3)n2)cc1,> 11.4 µM,-6.22%,12.6 µM (active),-2.09%,> 46,> 46,inactive,–,inactive,inactive,inactive,–,inactive,–,4.76,inactive,–,–,–,–
COc1ccccc1-c1cncnc1NCc1cnc(C)cn1,> 11.4 µM,-7.64%,20 µM (active),2.58%,–,> 46,inactive,–,inactive,inactive,inactive,inactive,inactive,inactive,4.26,inactive,–,1.26 µM (active),–,–
CS(=O)(=O)Nc1cccc(-c2nccc(Nc3ccc(F)cc3)n2)c1,> 11.4 µM,-12.6%,0.126 µM (active),2.44%,> 46,> 46,inactive,–,15.8 µM (active),10 µM (active),11.2 µM (active),–,inactive,inactive,–,inactive,–,–,–,–
N#CCCn1c(=O)c(CCc2ccccc2)nc2cnc(Nc3ccccc3)nc21,> 11.4 µM,-27.7%,inactive,-25.2%,> 9.22,> 46,inactive,–,inactive,inactive,inactive,inactive,inactive,inactive,–,inactive,–,–,–,–
CCNc1ncc2nc(-c3ccc(F)cc3)c(=O)n(C[C@H]3CCCO3)c2n1,> 11.4 µM,-0.226%,1.26 µM (active),12.6%,> 9.22,> 46,–,–,inactive,inactive,inactive,inactive,inactive,–,–,inactive,–,–,–,–
CCNc1ncc2nc(-c3ccccc3)c(=O)n(CCOC)c2n1,> 11.4 µM,22.2%,3.16 µM (active),22.8%,> 9.22,> 46,inactive,–,inactive,inactive,inactive,inactive,inactive,inactive,–,inactive,–,–,–,3.16 µM (active)
COc1cccc(Cn2c(=O)cnc3cnc(OC)nc32)c1,> 11.4 µM,17.7%,12.6 µM (active),20%,> 9.22,> 46,inactive,–,inactive,inactive,inactive,inactive,inactive,–,–,inactive,–,–,–,–
CNc1nc(-c2ccccc2C)nc2ccccc12,8.72 µM (active),8.12%,0.501 µM (active),3.1%,> 46,> 46,–,–,12.6 µM (active),12.6 µM (active),14.1 µM (active),–,inactive,inactive,9,inactive,–,–,–,–
